# The list is not random: actives were taken first. Their share in the collection is about 2.3%.
# M1 PAM: human M1 muscarinic receptor positive allosteric modulators, primary screen, CHO-K1 cells, Fluo-8 calcium fluorescence, 1536-well. Muscarinic acetylcholine receptor M1 (Homo sapiens), P11229. 360,000 compounds, 0.088% hits. activation, % at 3 µM. CHO-K1 hM1, ACh EC20; 0% = ACh EC20, 100% = maximal ACh; in the data active = activation above about 19%, passing the limit was not always enough
# Target sequence (P11229 whole entry, looked up): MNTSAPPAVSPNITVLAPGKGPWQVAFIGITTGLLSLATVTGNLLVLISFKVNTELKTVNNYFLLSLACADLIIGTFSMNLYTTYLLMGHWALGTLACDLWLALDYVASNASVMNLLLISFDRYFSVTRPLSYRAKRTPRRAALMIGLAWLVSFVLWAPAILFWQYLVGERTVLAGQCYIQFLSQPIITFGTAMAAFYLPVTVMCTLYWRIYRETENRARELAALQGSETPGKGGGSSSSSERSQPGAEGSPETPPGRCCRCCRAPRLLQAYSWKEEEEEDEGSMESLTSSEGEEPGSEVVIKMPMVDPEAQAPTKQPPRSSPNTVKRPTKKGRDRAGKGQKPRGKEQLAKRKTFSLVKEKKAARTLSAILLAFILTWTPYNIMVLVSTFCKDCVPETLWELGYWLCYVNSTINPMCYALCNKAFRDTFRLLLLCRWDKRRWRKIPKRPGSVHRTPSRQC
# M1 PAM parental: nonselective calcium activators in parental CHO-K1 cells, primary screen, counter-screen for M1 PAM project, cell-based, Fluo-8 calcium fluorescence, full deck, 1536-well | AID 602247, 2012 | ATP EC20; 0% at ATP EC20, 100% at ATP max | 360,000 compounds, 0.02% hits | activation, % at 3 µM;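 active = activation above the run cutoff, the mean activation of all test compounds plus 3 SD, cut at about 40% in these data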;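 also: peak over basal fluorescence ratio in a 140 s read after ATP addition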
# M1 ag parental: counter-screen for M1 agonists: effect in parental CHO-K1 cells; Fluo-8 calcium fluorescence; scaled to maximal ATP response, vehicle zero; activation, % at 3 µM; 360,000 compounds, 0.48% hits; in the data active = activation above about 15%;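 also: untransfected CHO-K1 host cells lacking M1 receptor as counterscreen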
# CHO-K1 Ca antag: counter-screen for M1 antagonists: effect in parental CHO-K1 cells; ATP-induced calcium, Fluo-8 fluorescence; inhibition, % at 3 µM; 360,000 compounds, 0.6% hits; AID 602250;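 active = inhibition above a per-plate cutoff, the plate's mean sample inhibition plus 3 SD, cut at about 24% in these data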
# CHRM1 antagonist: human M1 muscarinic receptor antagonists, primary screen, CHO-K1 cells, Fluo-8 calcium fluorescence, 1536-well; Muscarinic acetylcholine receptor M1 (Homo sapiens), P11229; CHO-K1 hM1, ACh EC80 antagonist; inhibition, % at 3 µM; 360,000 compounds, 1.3% hits;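 active = percent inhibition above its own plate's cutoff, namely the mean of that plate's compound wells plus 3 SD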;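 also: peak over basal fluorescence ratio during 140 s after agonist addition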
# M1 ag: human M1 muscarinic receptor agonists, primary screen, Fluo-8 calcium fluorescence, CHO-K1 cells, HTS | Muscarinic acetylcholine receptor M1 (Homo sapiens), P11229 | CHO-K1 hM1, agonist mode; 0% DMSO, 100% acetylcholine EC100 | activation, % at 3 µM | 360,000 compounds, 0.33% hits;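 active = activation above the run's mean compound activation plus 3 SD, cut at about 16% in these data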;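 also: peak over basal fluorescence ratio within a 140 s kinetic read after compound addition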
# Hits are given with their value; 0 = inactive.
SMILES,M1 PAM,M1 PAM parental,M1 ag parental,CHO-K1 Ca antag,CHRM1 antagonist,M1 ag
Cn1cc(Cc2ccc(C(=O)N3CCOCC3)cn2)c2ccccc21,0,0,0,0,0,0
CCN(CC(=O)Nc1ccccc1OC)Cc1csc(CC(=O)Nc2ccc(C)cc2)n1,0,0,0,0,0,0
COc1cc(CN(C)CC2CCCN(CCc3ccccc3F)C2)cc(Cl)c1OC (stereo unspecified),0,0,0,0,73.5,0
CC(C)(C)c1cc(C(=O)NNC(=O)Nc2cccc(Cl)c2)n(Cc2ccccc2)n1,0,0,0,29,0,0
COc1ccc(NC(=O)C2(N(CC(C)C)C(=O)Cn3nnnc3N)CCCCC2)cc1,0,0,0,24.7,0,0
O=C(Nc1ccccc1C(=O)O)c1ccc(NC(=O)C2CCCCC2)cc1,0,0,0,0,0,0
CC(C)C[C@H]1CNC(=O)C(=O)N1CC1CCN(CC2CCC(C)CC2)CC1 (stereo partly specified),0,0,0,0,39,0
Nc1nonc1-n1nnc(C(=O)N/N=C/c2ccc(F)cc2)c1-c1cccs1,0,0,0,0,0,19
CC(C)Nc1nnc(SCC(=O)Nc2ccc3c(c2)C(=O)c2ccccc2C3=O)s1,0,0,0,0,31.4,0
CC1=C(C(=O)N(C)C)CC(CC(=O)NC(c2ccccc2)c2ccccc2)C(=O)N1CCC1=CCCCC1 (stereo unspecified),0,0,0,0,0,0
CC1(C)CC(=O)C=C(c2ccc(-c3cnn(Cc4ccccc4)c3)cc2)C1=O,0,0,0,0,0,0
CCCNC(=O)C1(C)CCCN(Cc2ccc(Oc3ccccc3)cc2)C1 (stereo unspecified),0,0,0,0,39.7,0
CCOC(=O)N1CCC(N2CCCC(CO)(Cc3ccccc3C)C2)CC1 (stereo unspecified),0,0,0,0,26,0
CC(C)(C)Cc1c(-c2ccc(Cl)cc2)nc2ccc(Cl)cn12,0,0,0,0,28,0
CC(=O)c1ccc(N2CCN(C(=S)Nc3ccc(Oc4ccccc4)cc3)CC2)cc1,0,0,0,0,35.0,0
CC(=O)c1ccc(S(=O)(=O)N2CCC(c3nnc(SCCN4CCCC4)n3C)CC2)cc1,0,0,0,0,0,0
C(=C\c1ccccc1)/CN1CCN(C(c2ccccc2)c2nnnn2-c2ccc3c(c2)OCCO3)CC1 (stereo unspecified),0,0,0,0,95,0
CCOC(=O)c1[nH]c2ccc(OC)cc2c1NC(=O)CN1CCc2ccccc2C1,0,0,0,0,23,0
O=C(Nc1cccc(Cl)c1)Nc1cccc(Cl)c1,0,0,0,0,0,0
O=C1N/C(=N\S(=O)(=O)Cc2ccccc2)S/C1=C/c1cc([N+](=O)[O-])ccc1O,0,0,37,41,37,29
CCOC(=O)c1ccc(CNC(=O)CCC(=O)O)cc1,0,0,0,0,0,0
CC1CCC(NC(=O)Cn2cnc3sccc3c2=O)CC1 (stereo unspecified),0,0,0,0,0,0
CN(C(=O)Nc1ccccc1)C1CCCc2ccccc21 (stereo unspecified),0,0,16,0,0,0
CN(C)CCNc1ncnc2oc(-c3ccccc3)c(-c3ccccc3)c12,0,0,16,0,0,0
O=C(Nc1ccc2nc(-c3cccs3)c(-c3cccs3)nc2c1)N1CCOCC1,0,0,0,0,78,0
O=C(NC(=S)Nc1ccc(Cl)cn1)C(c1ccccc1)c1ccccc1,0,0,0,0,0,0
COc1cccc(C2SCC(=O)N2c2ccc(Cl)cc2)c1OC (stereo unspecified),0,0,0,0,50.7,0
CCOC(=O)N1CCN(C2=Nc3cccc4cccc2c34)CC1,0,0,0,0,83.8,0
COc1cc(C)c(CN2CCC(Oc3ccc(C(=O)N4CCCC4)cc3)CC2)cc1C,0,0,0,0,0,0

# Assay outcomes: PubChem BioAssay, The Scripps Research Institute Molecular Screening Center
